Reference: the supplement of paper PMC10338343
± gives the standard deviation.

What was measured:
[1] = system: MILI (PIWIL2) piRISC loaded with L1MC piRNA (26 nt); test: pre-steady-state target cleavage rate (min^-1); guide: L1MC piRNA 5'p-UAACUAAAUACUAUGCAAGCUGUAGG; higher = faster piRNA-guided slicing of the target
Method in brief: (§1)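 Cleave-'n-Seq used a transcribed, DNA-blocked target RNA library at 0.1 nM and active affinity-purified piRISC with one synthetic guide at 1 nM, with or without 500 nM GTSF1 partner protein, in HEPES–potassium acetate buffer at 33 °C for 0–8 or 0–960 min. Uncleaved targets were sequenced and normalised to depth and to weakly complementary targets, and three trials were pooled with k3 capped at 0.0001 min^-1. The pre-steady-state cleavage rate was estimated by a burst-and-steady-state fit.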

[2] = system: EfPiwi piRISC loaded with L1MC piRNA (26 nt); test: pre-steady-state target cleavage rate (min^-1); auxiliary factor: 500 nM Ephydatia muelleri Gtsf1; guide: L1MC piRNA 5'p-UAACUAAAUACUAUGCAAGCUGUAGG; MIWI and MILI are mouse PIWI proteins and EfPiwi is from a freshwater sponge; tags in brackets are library labels; higher = faster piRNA-guided slicing of the target
Method in brief: as §1

[3] = auxiliary factor: 500 nM mouse GTSF1
[4] = auxiliary factor: none (no GTSF1)

Sequence | pre-steady-state target cleavage rate [1, 3] | pre-steady-state target cleavage rate [1, 4] | pre-steady-state target cleavage rate [2]
UCCUGGUACAGCUUUGCAUAGUAUUUAGUUA | 0.185 ± 0.018 | 0.0164 ± 0.0048 | 0.00974 ± 0.0035
UCCUGGUACAGUUGCAUAGUAUUUAGUUA | 0.227 ± 0.023 | 0.0115 ± 0.003 | 0.0124 ± 0.0051
UCCUGGAACAGGUUGGAUAGUAUUUAGUUA | 0.164 ± 0.02 | 0.00851 ± 0.0024 | 0.00375 ± 0.0014
UCCUCGCUACAGCUUGCAUAGUAUUUAGUUA | 0.276 ± 0.02 | 0.00839 ± 0.0032 | 0.0505 ± 0.017
UCCUGCUACUGCUUGCAUAGUAUUAAGUUA | 0.151 ± 0.02 | 0.00322 ± 0.0028 | 0.00584 ± 0.0021
UCCUGGUACUGCUUGCAAAGUAUUUAGUUA | 0.0806 ± 0.01 | 0.00779 ± 0.0021 | 0.0752 ± 0.027
UCCUGGUACAGCUAGCAUAGUAUUUUGUUA | 0.085 ± 0.028 | 0.00427 ± 0.0033 | 0.00396 ± 0.0023
UCCUGGAAGAGCAUGCAUAGUAUUUAGUUA | 0.196 ± 0.015 | 0.00911 ± 0.0029 | 0.0132 ± 0.004
UCCUGGAUGUCCUUGCAUAGUAUUUAGAUA | 0.118 ± 0.018 | 0.00265 ± 0.0023 | 0.00461 ± 0.0029
UCCUGGAUGUGCUUGUAUAGUAUUUAGUUA | 0.142 ± 0.017 | 0.0136 ± 0.004 | 0.0218 ± 0.0071
UCCUGGUACACGCUUGCAUAGUAUUUAGUUA | 0.167 ± 0.046 | 0.0158 ± 0.0071 | 0.00613 ± 0.0031
UCCUCGUUCAGCUUGCAUAGUAUUUAGUUA | 0.262 ± 0.015 | 0.00616 ± 0.0018 | 0.104 ± 0.021
UCCUGGAUGUGCUUGCAUAGUAUUUAGUUU [g2:g20:cont:t1U] | 0.158 ± 0.016 | 0.0103 ± 0.0037 | 0.052 ± 0.017
UCCUGGAUCACGCUUGCAUAGUAUUUAGUUA | 0.205 ± 0.018 | 0.00715 ± 0.0036 | 0.223 ± 0.05
UCCUGGUACAGCUUGCAUAGUAUUUAGUUG [g2:g24:cont:t1G] | 0.218 ± 0.018 | 0.00995 ± 0.003 | 0.0182 ± 0.0065
UCCUCCUACAGCAUGCAUAGUAUUUUGUUA | 0.143 ± 0.02 | 0.00296 ± 0.0027 | 0.00297 ± 0.0021
UCCUGGAUGUCCUUGCAUAGUAUUAAGUUA | 0.116 ± 0.019 | 0.00289 ± 0.0026 | 0.00404 ± 0.0034
UCCUGGAACAGCUUGCAAUGUAUUUAGUUA | 0.0726 ± 0.0083 | 0.00437 ± 0.002 | 0.00454 ± 0.0035
UCCUGGUACAGCUUGCAUAGUAUUAAGUUA | 0.252 ± 0.041 | 0.00423 ± 0.0038 | 0.00521 ± 0.0021
UCCUGCUUCAGCUUGGAUAGUAUUUAGUUA | 0.268 ± 0.015 | 0.0068 ± 0.002 | 0.0331 ± 0.007
UCCUGGAAGAGCUUGGAUAGUAUUUAGUUA | 0.178 ± 0.0086 | 0.00531 ± 0.0023 | 0.00392 ± 0.0027
UCCUGGAUGUCCUUGCAUAGUACUUAGUUA | 0.0548 ± 0.01 | 0.00401 ± 0.0028 | 0.00586 ± 0.0027
UCCUGCUACAGCUUGCAUAGUAUUUAGUUA [g2:g25:cont:t1A] | 0.282 ± 0.019 | 0.0105 ± 0.003 | 0.0357 ± 0.011
UCCUGGAUGACCUUGGAUAGUAUUUAGUUA | 0.14 ± 0.013 | 0.00594 ± 0.0024 | 0.00325 ± 0.0032
UCCUGCUACAGCUUGCAUAGUAUUUAGUUUA | 0.308 ± 0.018 | 0.0118 ± 0.0032 | 0.0608 ± 0.016

Sequence | pre-steady-state target cleavage rate [1, 3] | pre-steady-state target cleavage rate [1, 4] | pre-steady-state target cleavage rate [2]
UCCUGGAACACGUUGCAUAGUAUUUAGUUA | 0.193 ± 0.014 | 0.01 ± 0.0027 | 0.0172 ± 0.0053
UCCUGCUACAGCUUGCAAAGUAUUUAGUAA | 0.121 ± 0.021 | 0.00272 ± 0.0025 | 0.00434 ± 0.0016
UCCUGGAAGAGCUUGCAUAGUAUUAAGUUA | 0.21 ± 0.023 | 0.00346 ± 0.0028 | 0.00519 ± 0.0018
UCCUGGAUGAGCUUGCAUAGUACUUAGUUA | 0.127 ± 0.018 | 0.00646 ± 0.0022 | 0.0106 ± 0.0037
UCCUCCUAGAGCUUGCAUAGUAAUUAGUUA | 0.264 ± 0.029 | 0.00317 ± 0.0031 | 0.011 ± 0.0039
UCCUGCUACUGCUAGCAUAGUAUUUAGUUA | 0.253 ± 0.017 | 0.0054 ± 0.0023 | 0.0129 ± 0.0034
UCCUGGAACAGCCUUGCAUAGUAUUUAGUUA | 0.225 ± 0.019 | 0.00974 ± 0.003 | 0.0147 ± 0.0046
UCCUGGAUCAGCUUGCAUAGUAUUAAGUUA | 0.262 ± 0.026 | 0.00729 ± 0.0019 | 0.0323 ± 0.0094
UCCUGGAUCAGCUAGCUUAGUAUUUAGUUA | 0.214 ± 0.018 | 0.00868 ± 0.002 | 0.00676 ± 0.0036
UCCUGCUACAGCUUCCAAAGUAUUUAGUUA | 0.112 ± 0.015 | 0.00347 ± 0.0025 | 0.00321 ± 0.0019
UCCUCCAACAGCAUGCAUAGUAUUUAGUUA | 0.282 ± 0.016 | 0.0108 ± 0.0025 | 0.0161 ± 0.0047
UCCUGGAUCAGCUUGCAUAGCAUUUAGUUA | 0.08 ± 0.012 | 0.00359 ± 0.0025 | 0.00774 ± 0.0021
UCCUGGAACCGCUUGCAUAGUAUUUAGUUA | 0.265 ± 0.015 | 0.0108 ± 0.002 | 0.0172 ± 0.0054
UCCUGGAUGUGCUUGCAUAGUAUUUAGUUA [g2:g20:cont:t1A] | 0.142 ± 0.013 | 0.00984 ± 0.0023 | 0.015 ± 0.0046
UCCUCCUAGACCUUGCAUAGUAUUUAGUUA | 0.237 ± 0.024 | 0.00751 ± 0.0025 | 0.141 ± 0.041
UCCUGGUACAGCCUUGCAUAGUAUUUAGUUA | 0.198 ± 0.02 | 0.0147 ± 0.0051 | 0.0209 ± 0.0073
UCCUGCAUCAGCUUGCAUAGUAUUUAGUAA | 0.223 ± 0.019 | 0.00464 ± 0.0032 | 0.00847 ± 0.0021
UCCUGGAACAGCUUGGAAAGUAUUUAGUUA | 0.125 ± 0.0077 | 0.00969 ± 0.0023 | 0.0164 ± 0.0053
UCCUCCAACAGCUUGCAUACUAUUUAGUUA | 0.0905 ± 0.012 | 0.00321 ± 0.0025 | 0.00961 ± 0.0032
UCCUCCUACAGCUUGCUUAGUAUUUUGUUA | 0.133 ± 0.016 | 0.0026 ± 0.0026 | 0.00532 ± 0.0028
UCCUGGAUCAGCUUGGAUAGUAAUUAGUUA | 0.167 ± 0.018 | 0.00352 ± 0.0023 | 0.00256 ± 0.0025
UCCUGGUACAGCUUGCUUACUAUUUAGUUA | 0.0679 ± 0.012 | 0.00375 ± 0.0027 | 0.00704 ± 0.0031
UCCUGGUACAGCUUGCAUGUAUUUAGUUA | 0.0383 ± 0.0075 | 0.00417 ± 0.0024 | 0.0036 ± 0.0031
UCCUGCUUCAGCUUGCAUUGUAUUUAGUUA | 0.218 ± 0.013 | 0.0103 ± 0.0023 | 0.0233 ± 0.0065
